Results taken from PubChem BioAssay (NCATS).
Inconclusive results are not listed. Unless noted, calls come from the whole dose curve; as a rule, active = well fitted curve in either direction with a large enough effect (not every such curve was filed as active); inconclusive = small, poorly fitted or top-dose-only effect, or another doubt; inactive = flat fitted curve, though single readings scatter.

Experiments:
[1] = AP1 Signaling Pathway (AID 357); details: ME-180 AP-1-bla reporter, EGF-induced, beta-lactamase ratio, 5 h; at 17.2 µM (top of the series) unless noted; note: % is set by controls: 0 for no effect and ±100 for the full control effect
Method in brief: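 AP-1-bla ME-180 cells with beta-lactamase reporter under AP-1 response element, stimulated with EC50 EGF; compounds titrated, 5 hours at 37 degrees Celsius. CCF4 read at 460/530 nm ratio; positive and negative modulators judged by AC50.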

[2] = NFAT Signaling Pathway (AID 444); details: Jurkat NFAT-bla M1, carbachol, beta-lactamase ratio, 5 h; at 17.2 µM (top of the series) unless noted;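 note: carbachol stimulus at about its EC50 of 1 µM final; % is set by controls: 0 for no effect and ±100 for the full control effect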
Method in brief: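 Jurkat cells with NFAT-driven β-lactamase reporter and co-expressed M1 receptor, stimulated with carbachol (final 1 uM, ~EC50), compound titration, 5 h at 37 °C. CCF4 loaded 1 h at RT; 460/530 nm ratio gave %activity and AC50.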

[3] = Stat Signaling Pathway (AID 446); details: ME-180 (cervical carcinoma) SIE beta-lactamase reporter, IL-6 stimulated, 5 h; at 17.2 µM (top of the series) unless noted;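 note: ME-180 cervical cancer cells given 40 pM IL-6 alongside compound; SIE-controlled beta-lactamase reporter measured as 460/530 nm FRET emission ratio; % is set by controls: 0 for no effect and ±100 for the full control effect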
Method in brief: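 Normalization used AC90 stimulation (300 pM IL-6) and AC90 inhibition (125 nM pan-JAK inhibitor at 40 pM IL-6). The underlying signal is SIE-driven beta-lactamase in ME-180 cells after 5 h IL-6 exposure with compound.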

[4] = target: Glucocorticoid receptor (Homo sapiens) (UniProt P04150); experiment: GR-GFP Redistribution (AID 450;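 active = compounds whose dose series gives a full or clear partial fitted curve of increased nuclear translocation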; note: potency is the fitted concentration of half-maximal effect); details: U2OS GR-GFP nuclear translocation, laser cytometry, 2 h; series mostly up to 20.6 µM
Chain of Glucocorticoid receptor (Homo sapiens) (P04150 whole entry, looked up): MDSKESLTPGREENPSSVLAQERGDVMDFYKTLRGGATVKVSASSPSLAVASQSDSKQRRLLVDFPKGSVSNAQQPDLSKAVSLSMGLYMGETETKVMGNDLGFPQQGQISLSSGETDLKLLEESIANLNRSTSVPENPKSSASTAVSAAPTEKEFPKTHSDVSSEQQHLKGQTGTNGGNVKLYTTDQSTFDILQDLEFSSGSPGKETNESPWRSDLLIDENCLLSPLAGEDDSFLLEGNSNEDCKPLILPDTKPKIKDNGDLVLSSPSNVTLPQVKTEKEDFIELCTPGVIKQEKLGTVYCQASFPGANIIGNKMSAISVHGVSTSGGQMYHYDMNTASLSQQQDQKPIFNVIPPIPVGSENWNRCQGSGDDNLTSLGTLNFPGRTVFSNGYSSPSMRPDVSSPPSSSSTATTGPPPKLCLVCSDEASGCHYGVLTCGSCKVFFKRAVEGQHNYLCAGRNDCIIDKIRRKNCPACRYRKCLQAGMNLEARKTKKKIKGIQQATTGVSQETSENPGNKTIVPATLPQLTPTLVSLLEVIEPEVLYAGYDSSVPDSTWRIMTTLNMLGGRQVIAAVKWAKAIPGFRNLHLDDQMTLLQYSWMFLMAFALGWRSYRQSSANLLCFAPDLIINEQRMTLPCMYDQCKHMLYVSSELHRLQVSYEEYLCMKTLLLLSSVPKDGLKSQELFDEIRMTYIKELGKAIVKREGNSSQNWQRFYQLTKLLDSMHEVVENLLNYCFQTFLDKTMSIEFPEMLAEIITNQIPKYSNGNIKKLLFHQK

CCOC(=O)COn1c(=O)c(-c2ccc(OC)c(OC)c2)[n+]([O-])c2ccccc21
inactive: activity change, negative = inhibition [1] -0.29% | activity change, negative = inhibition [2] -6.08% | activity, negative = inhibition [3] 4.19% | Potency [4] > 20.6 µM

Cc1cc(C)n(CC2CC(=O)N(c3cc(Cl)cc(Cl)c3)C2=O)n1 (centres undefined)
inactive: activity change, negative = inhibition [1] -15.1% | activity change, negative = inhibition [2] -7.21% | activity, negative = inhibition [3] 2.96% | Potency [4] > 20.6 µM

Cc1ccccc1N1C(=O)C2ON(c3ccccc3)C(c3cccnc3)C2C1=O (centres undefined)
inactive: activity change, negative = inhibition [1] -2.7% | activity change, negative = inhibition [2] -0.971% | activity, negative = inhibition [3] -4.14% | Potency [4] > 20.6 µM

NC(=O)C1CCN(CCC(=O)Nc2ccc(Br)cc2)CC1
inactive: activity change, negative = inhibition [1] 11.3% | activity change, negative = inhibition [2] -28.6% | activity, negative = inhibition [3] 5.95% | Potency [4] > 20.6 µM

CCOC(=O)c1c(C)n(C)c2ccc(OC)c(NC(=O)c3cccs3)c12
inactive: activity change, negative = inhibition [1] -7.29% | activity change, negative = inhibition [2] 5.2% | activity, negative = inhibition [3] -16.1% | Potency [4] > 20.6 µM

COCCCn1c(C)nc2c(c1=O)c1nc3ccccc3nc1n2CCc1ccccc1
inactive: activity change, negative = inhibition [1] -6.69% | activity change, negative = inhibition [2] -1.98% | activity, negative = inhibition [3] -10% | Potency [4] > 20.6 µM

CC(C)c1cc(NCCCN2CCOCC2)n2c(nc3ccccc32)c1C#N
inactive: activity change, negative = inhibition [1] -14.3% | activity change, negative = inhibition [2] -9.44% | activity, negative = inhibition [3] 0.608% | Potency [4] > 20.6 µM

Cc1ccc(C2CC(C(F)(F)F)n3ncc(C(N)=O)c3N2)cc1 (centres undefined)
inactive: activity change, negative = inhibition [1] -3.17% | activity change, negative = inhibition [2] 2.37% | activity, negative = inhibition [3] 5.84% | Potency [4] > 20.6 µM

Cc1cc(C)n(CC(=O)n2c3c(c4ccccc42)CCCC3)n1
inactive: activity change, negative = inhibition [1] 5.13% | activity change, negative = inhibition [2] 0.496% | activity, negative = inhibition [3] 9.09% | Potency [4] > 20.6 µM

Cc1[nH]nc2cn[nH]c12
inactive: activity change, negative = inhibition [1] -10.4% | activity change, negative = inhibition [2] 6.17% | activity, negative = inhibition [3] 4.46% | Potency [4] > 20.6 µM

Clc1cccc(-c2nn3c(-c4cccc(Cl)c4)nnc3s2)c1
inactive: activity change, negative = inhibition [1] -10.3% | activity change, negative = inhibition [2] 1.34% | activity, negative = inhibition [3] 2.11% | Potency [4] > 20.6 µM

COc1cccc(OC)c1C(=O)N1CCN(S(=O)(=O)c2ccc(C)cc2)CC1
inactive: activity change, negative = inhibition [1] -12.3% | activity change, negative = inhibition [2] -1.17% | activity, negative = inhibition [3] 6.68% | Potency [4] > 20.6 µM

O=C(C1=C(O)C(=O)N(CCCN2CCOCC2)C1c1ccccn1)c1cccs1 (centres undefined)
inactive: activity change, negative = inhibition [1] -0.154% | activity change, negative = inhibition [2] -1.18% | activity, negative = inhibition [3] -0.582% | Potency [4] > 20.6 µM

CSc1nc(NC(C)=O)nc(C)c1Cl
inactive: activity change, negative = inhibition [1] 11.1% | activity change, negative = inhibition [2] -9.42% | activity, negative = inhibition [3] 3.48% | Potency [4] > 20.6 µM

Cc1ccc2[nH]c3c(c2c1)CN(C(=O)CN1CC(C)OC(C)C1)CC3 (centres undefined)
inactive: activity change, negative = inhibition [1] -2.87% | activity change, negative = inhibition [2] -2.75% | activity, negative = inhibition [3] 2.26% | Potency [4] > 20.6 µM

OCCNC1=NCCN1
inactive: activity change, negative = inhibition [1] -9.49% | activity change, negative = inhibition [2] 3.37% | activity, negative = inhibition [3] 1.85% | Potency [4] > 20.6 µM

CC(=O)/C(C#N)=C1\NC(=O)C(Cc2ccccc2)S1 (centres undefined)
inactive: activity change, negative = inhibition [1] 0.644% | activity change, negative = inhibition [2] -11.2% | activity, negative = inhibition [3] 3.16% | Potency [4] > 20.6 µM

CC(=O)N[C@H]1C[C@@H]1c1ccccc1
inactive: activity change, negative = inhibition [1] 5.08% | activity change, negative = inhibition [2] -8.6% | activity, negative = inhibition [3] 12.8% | Potency [4] > 20.6 µM

COc1cc(C(=O)Nc2ccc(O)cc2C(=O)O)ccc1OC(C)=O
inactive: activity change, negative = inhibition [1] -6.46% | activity change, negative = inhibition [2] 22.4% | activity, negative = inhibition [3] 6.09% | Potency [4] > 20.6 µM

COc1cc(-c2nn3c(-c4ccco4)nnc3s2)cc(OC)c1OC
inactive: activity change, negative = inhibition [1] -2.59% | activity change, negative = inhibition [2] -0.323% | activity, negative = inhibition [3] -1.97% | Potency [4] > 20.6 µM

C=CCc1c(C)nc(SCCC)[nH]c1=O
inactive: activity change, negative = inhibition [1] 2.81% | activity change, negative = inhibition [2] -9.46% | activity, negative = inhibition [3] -7.18% | Potency [4] > 20.6 µM

O=C1CC(c2ccccc2)NC(=O)N1 (centres undefined)
inactive: activity change, negative = inhibition [1] 8.17% | activity change, negative = inhibition [2] -2.15% | activity, negative = inhibition [3] -0.378% | Potency [4] > 20.6 µM

c1ccc(Cc2nn[nH]n2)cc1
inactive: activity change, negative = inhibition [1] 7.13% | activity change, negative = inhibition [2] -3.11% | activity, negative = inhibition [3] 8.05% | Potency [4] > 20.6 µM

COC(=O)CC1=C(C(=O)OC)C(c2cccc(OCC(N)=O)c2)C(C#N)=C(N)O1 (centres undefined)
inactive: activity change, negative = inhibition [1] 26.1% | activity change, negative = inhibition [2] -17.4% | activity, negative = inhibition [3] 6.6% | Potency [4] > 20.6 µM

CC1CCCCN1C(=O)C12CCC(C)(/C(=N/O)C1)C2(C)C (centres undefined)
inactive: activity change, negative = inhibition [1] -2.56% | activity change, negative = inhibition [2] 6.34% | activity, negative = inhibition [3] 7.2% | Potency [4] > 20.6 µM

CCOc1nc(SC(C(C)=O)C(=O)Nc2ccccc2)nc(N(C)C)n1 (centres undefined)
inactive: activity change, negative = inhibition [1] -3.25% | activity change, negative = inhibition [2] 19.9% | activity, negative = inhibition [3] 72.5% | Potency [4] > 20.6 µM

CCCc1nnc(NC(=O)c2c(O)c3c([nH]c2=O)CCCC3)s1
inactive: activity change, negative = inhibition [1] -4.44% | activity change, negative = inhibition [2] -18.4% | activity, negative = inhibition [3] 12.4% | Potency [4] > 20.6 µM

COc1ccc(/C(O)=C2/C(=O)C(=O)N(CCN3CCOCC3)C2c2cccnc2)cc1OC (centres undefined)
inactive: activity change, negative = inhibition [1] -2.7% | activity change, negative = inhibition [2] 7.11% | activity, negative = inhibition [3] 6.33% | Potency [4] > 20.6 µM

Nc1ncnc2nc(SCc3ccccc3)[nH]c12
inactive: activity change, negative = inhibition [1] -9.21% | activity change, negative = inhibition [2] -4.19% | activity, negative = inhibition [3] -9.74% | Potency [4] > 20.6 µM

Cc1ccc(-n2ncc3c(N4CCCC4)ncnc32)c(C)c1
inactive: activity change, negative = inhibition [1] -15% | activity change, negative = inhibition [2] 22.5% | activity, negative = inhibition [3] -1.13% | Potency [4] > 20.6 µM

CSc1nc(N)nc(SCC(=O)OC(C)C)c1C#N
inactive: activity change, negative = inhibition [1] -15.6% | activity change, negative = inhibition [2] 6.28% | activity, negative = inhibition [3] -5.26% | Potency [4] > 20.6 µM

CCOC(=O)C1Cc2c([nH]c3ccccc23)C(C)N1 (centres undefined)
inactive: activity change, negative = inhibition [1] -10.7% | activity change, negative = inhibition [2] 2.1% | activity, negative = inhibition [3] -9.52% | Potency [4] > 20.6 µM

CCOC(=O)CSc1nc2sc3c(c2c(=O)[nH]1)CC(C)(C)OC3
inactive: activity change, negative = inhibition [1] 6.27% | activity change, negative = inhibition [2] 6.58% | activity, negative = inhibition [3] 4.32% | Potency [4] > 20.6 µM

COc1ccc(-c2cc3nc4n(c(=O)c3s2)CCOC4)cc1
inactive: activity change, negative = inhibition [1] 18.4% | activity change, negative = inhibition [2] -10.1% | activity, negative = inhibition [3] 0.631% | Potency [4] > 20.6 µM

COc1ccc(/C=N/n2cncn2)cc1COc1ccc(NC(C)=O)cc1
inactive: activity change, negative = inhibition [1] -1.63% | activity change, negative = inhibition [2] 2.89% | activity, negative = inhibition [3] -3.18% | Potency [4] > 20.6 µM

CCSc1nnc(NC(=O)NCC(F)(F)F)s1
inactive: activity change, negative = inhibition [1] 7.55% | activity change, negative = inhibition [2] 2.76% | activity, negative = inhibition [3] 16.4% | Potency [4] > 20.6 µM

COc1ccc(C(C)=O)cc1CSCCC(=O)O
inactive: activity change, negative = inhibition [1] 3.88% | activity change, negative = inhibition [2] 2.2% | activity, negative = inhibition [3] 15.2% | Potency [4] > 20.6 µM

O=C(O)c1c[nH]c2ccc(S(=O)(=O)N3CCOCC3)cc12
inactive: activity change, negative = inhibition [1] 13.4% | activity change, negative = inhibition [2] -7.03% | activity, negative = inhibition [3] 6.65% | Potency [4] > 20.6 µM

CCc1nc(N2CCOCC2)c(C#N)c2c1CCCC2
inactive: activity change, negative = inhibition [1] -3.85% | activity change, negative = inhibition [2] -21.8% | activity, negative = inhibition [3] -7.54% | Potency [4] > 20.6 µM

CN1CCN(CCCCOc2ccc(F)cc2)CC1
inactive: activity change, negative = inhibition [1] 10.9% | activity change, negative = inhibition [2] -9.28% | activity, negative = inhibition [3] -0.445% | Potency [4] > 20.6 µM

COc1cc(C2C3C(=O)N(c4ccccc4)C(=O)C3ON2c2ccccc2)ccc1O (centres undefined)
inactive: activity change, negative = inhibition [1] 2.35% | activity change, negative = inhibition [2] 7.65% | activity, negative = inhibition [3] -2.83% | Potency [4] > 20.6 µM
